# Data from PubChem BioAssay.
# Calls of active or inactive are those of the source. Unless noted, how the calls were made is not given here.
# Experiments:
# [1] = HepG2 liver cancer cell viability effects, profiling panel, resazurin fluorescence, 24 h, PK04 Diversity Set (AID 1172); conditions: higher = more signal
# [2] = basal S. cerevisiae growth modulation, no modifier, primary screen, OD600, strain BY4716, 24 h, basal condition (AID 1173); conditions: OD600, 24 h, higher = more signal, called active from +8 up or from −8 down
# [3] = MM1S myeloma cell viability, profiling panel, resazurin fluorescence, basal, 24 h, PK04 Diversity Set (AID 1174); conditions: higher = more signal, called active from +8 up or from −8 down;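 further: MM1S multiple myeloma cell line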
# [4] = biological target: Dihydroorotate dehydrogenase (quinone), mitochondrial (Plasmodium falciparum (isolate 3D7)) (UniProt Q08210); experiment: PfDHODH enzyme inhibitors, primary screen, biochemical, C-terminal His tag, absorbance 600 nm (AID 1175); conditions: DCIP absorbance 600 nm, higher = more signal, called active from +8 up or from −8 down;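 further: recombinant parasite enzyme with a five histidine tag at its C terminus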
# [5] = P. aeruginosa biofilm formation inhibitors, primary screen, strain PAO1, LB-PBS medium, absorbance 600 nm (AID 1176); conditions: P. aeruginosa PAO1 growth/biofilm, A600, 12 h; higher = more signal
# [6] = S. cerevisiae RM11-1a growth modifiers, primary screen, strain RM11-1a, OD600, basal, 24 h (AID 1177); conditions: OD600, 24 h, higher = more signal, called active from +8 up or from −8 down;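 further: cultures grown under basal conditions with no added stressor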
# [7] = E. coli acrAB mutant growth effects, primary screen, E. coli filamentation inducers, strain DRC39, OD650, 24 h (AID 1178); conditions: higher = more signal, called active from +8 up or from −8 down;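 further: growth measured as culture turbidity by optical density at 650 nm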
# [8] = E. coli acrAB mutant growth effects, primary screen, E. coli filamentation inducers, strain DRC39, OD650, 48 h (AID 1179);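 further: screen aims at cell division blockers that make cells filament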; conditions: E. coli DRC39 delta-acrAB growth, higher = more signal, called active from +8 up or from −8 down
# [9] = RPMI8226 myeloma cell viability, profiling panel, resazurin fluorescence, basal, 24 h, PK04 Diversity Set (AID 1180); conditions: higher = more signal;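 further: RPMI8826 multiple myeloma cell line at 5000 cells per well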
# [10] = biological target: E3 ubiquitin-protein ligase XIAP (Homo sapiens) (UniProt P98170); experiment: XIAP binders, primary screen, biophysical, small-molecule microarray, fluorescence 635 nm (AID 1181); conditions: small-molecule microarray binding, higher = more signal;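 further: score merges 667 nm emission and signal to noise over triplicate slides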
# [11] = tested on: XIP peptide (Xip251-270) binding; experiment: small-molecule binders of XIP peptide, primary screen, biochemical, small-molecule microarray, fluorescence 635/667 nm, 0.1 µg/mL protein (AID 1182); conditions: fluorescent protein binding, 635 nm, higher = more signal, called active from +8 up or from −8 down
# XIP peptide (Xip251-270) = experiment: small-molecule binders of XIP peptide, primary screen, biochemical, small-molecule microarray, fluorescence 635/667 nm, 0.5 µg/mL protein (AID 1183); conditions: small-molecule microarray binding, fluorescence 635 nm; higher = more signal
# [12] = Plasmodium falciparum growth inhibition, primary screen, strain 3D7, DAPI fluorescence, 100 nL (AID 1184);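 further: parasites grown inside human red blood cells in medium with human serum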; conditions: P. falciparum 3D7 growth, 3 d, higher = more signal
# [13] = biological target: Homeobox protein Hox-A13 (Mus musculus) (UniProt Q62424); experiment: inhibitors of HoxA13-DNA binding, primary screen, biochemical, fluorescence polarization, labeled oligonucleotide (AID 1185); conditions: 15 min, higher = more signal, called active from +8 up or from −8 down
# [14] = inhibitors of hydroxyurea-induced Chk1 phosphorylation, primary screen, imaging, HeLa, phospho-Chk1 antibody, percent positive cells (AID 1186); conditions: hydroxyurea-induced phospho-Chk1 immunofluorescence imaging, higher = more signal
# [15] = inhibitors of hydroxyurea-induced Chk1 phosphorylation, primary screen, imaging, HeLa, phospho-Chk1 nuclear intensity (AID 1187); conditions: hydroxyurea-induced phospho-Chk1 immunofluorescence imaging, higher = more signal
# E3 ubiquitin-protein ligase XIAP (Homo sapiens), sequence (P98170 whole entry, looked up): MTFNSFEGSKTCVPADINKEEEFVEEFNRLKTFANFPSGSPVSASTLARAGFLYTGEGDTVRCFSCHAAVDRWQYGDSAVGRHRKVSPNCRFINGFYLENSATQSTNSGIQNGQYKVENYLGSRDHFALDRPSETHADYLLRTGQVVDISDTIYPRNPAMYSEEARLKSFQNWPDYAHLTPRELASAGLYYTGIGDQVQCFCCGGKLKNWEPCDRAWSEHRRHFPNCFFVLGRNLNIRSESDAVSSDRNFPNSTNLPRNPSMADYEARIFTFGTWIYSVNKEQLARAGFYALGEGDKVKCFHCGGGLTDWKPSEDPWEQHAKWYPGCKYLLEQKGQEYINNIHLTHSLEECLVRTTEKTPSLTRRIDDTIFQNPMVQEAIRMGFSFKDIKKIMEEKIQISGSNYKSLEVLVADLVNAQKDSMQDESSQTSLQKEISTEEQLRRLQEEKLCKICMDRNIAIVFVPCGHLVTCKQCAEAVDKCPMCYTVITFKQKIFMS
# Dihydroorotate dehydrogenase (quinone), mitochondrial (Plasmodium falciparum (isolate 3D7)), sequence (Q08210 whole entry, looked up): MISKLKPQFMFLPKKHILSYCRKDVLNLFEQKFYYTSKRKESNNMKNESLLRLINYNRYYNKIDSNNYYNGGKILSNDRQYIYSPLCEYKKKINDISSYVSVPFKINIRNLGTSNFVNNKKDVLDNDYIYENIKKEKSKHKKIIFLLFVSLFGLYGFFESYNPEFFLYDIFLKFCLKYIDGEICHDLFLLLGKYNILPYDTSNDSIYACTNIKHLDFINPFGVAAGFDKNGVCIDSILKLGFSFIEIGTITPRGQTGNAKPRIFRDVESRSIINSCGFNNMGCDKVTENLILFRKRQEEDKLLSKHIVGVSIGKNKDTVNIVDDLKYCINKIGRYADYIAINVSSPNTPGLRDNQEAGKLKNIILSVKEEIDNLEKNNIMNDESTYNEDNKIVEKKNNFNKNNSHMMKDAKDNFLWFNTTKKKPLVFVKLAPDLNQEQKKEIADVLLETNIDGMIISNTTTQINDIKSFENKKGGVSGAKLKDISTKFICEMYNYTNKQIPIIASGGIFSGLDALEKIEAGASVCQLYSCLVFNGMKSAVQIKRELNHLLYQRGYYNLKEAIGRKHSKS
# Homeobox protein Hox-A13 (Mus musculus), sequence (Q62424 whole entry, looked up): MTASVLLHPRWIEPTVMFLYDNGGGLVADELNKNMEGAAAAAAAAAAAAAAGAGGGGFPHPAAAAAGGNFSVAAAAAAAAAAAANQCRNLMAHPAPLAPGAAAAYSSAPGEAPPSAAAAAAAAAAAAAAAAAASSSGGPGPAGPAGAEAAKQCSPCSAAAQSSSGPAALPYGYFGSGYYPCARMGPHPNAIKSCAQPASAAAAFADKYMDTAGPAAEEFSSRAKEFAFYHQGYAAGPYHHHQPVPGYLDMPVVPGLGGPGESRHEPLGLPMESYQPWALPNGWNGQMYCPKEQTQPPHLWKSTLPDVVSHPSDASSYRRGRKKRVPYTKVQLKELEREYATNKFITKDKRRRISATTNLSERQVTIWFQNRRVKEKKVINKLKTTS
SMILES,z-score [1],z-score [2],z-score [3],composite z-score [4],z-score [5],z-score [6],z-score [7],z-score [8],z-score [9],composite z-score [10],composite z-score [11],composite z-score (XIP peptide (Xip251-270)),z-score [12],z-score [13],z-score [14],z-score [15]
COC(=O)[C@@]1(Cc2ccc(F)cc2)[C@H]2c3cc(C(=O)N4CCCC4)n(Cc4ccc(OC(F)(F)F)cc4)c3C[C@H]2CN1C(=O)c1ccccc1,0.178,0.944 (inactive),-0.799 (inactive),-0.132 (inactive),0.827 (inactive),0.157 (inactive),-0.961 (inactive),-0.678 (inactive),-0.453,0.0306,0.124 (inactive),0.267,0.096,-3.8 (inactive),1.06 (inactive),0.639 (inactive)
[N-]=[N+]=NCc1ccccc1C[C@@]1(C(=O)NCCN2CCOCC2)N=C(c2ccc(OCCCO)cc2)O[C@@H]1c1ccccc1,-0.419,-2.05 (inactive),-0.909 (inactive),0.742 (inactive),-0.0025 (inactive),-0.411 (inactive),0.594 (inactive),-0.959 (inactive),-1.02,0.0297,0.682 (inactive),0.629,-2.11,-4.43 (inactive),0.174 (inactive),0.47 (inactive)
CCCCCCCCCCC(O)C1C=CC2C(=O)N(C)C(=O)C2N1Nc1ccccc1 (stereo not given),-1.83,0.27 (inactive),-1.49 (inactive),-0.205 (inactive),1.58 (inactive),1.35 (inactive),-0.483 (inactive),-0.54 (inactive),-1.33,0.192,1.04 (inactive),-1.39,-0.0339,-2.87 (inactive),0.999 (inactive),0.135 (inactive)
COc1ccc([Si](C)(C)[C@H]2[C@H](CC(=O)N(CCO)Cc3ccccc3)O[C@@]3(C(=O)N(c4ccccc4)c4ccccc43)[C@@H]2C)cc1,-4.7,0.148 (inactive),-8.42 (active),0.531 (inactive),0.838 (inactive),0.29 (inactive),0.997 (inactive),-0.0322 (inactive),-6.25,0.226,-0.372 (inactive),0.342,-2.62,-5.46 (inactive),-0.807 (inactive),-0.763 (inactive)
CC(C)[Si]1(C(C)C)OCc2cc(-c3ccc(-c4ccc(Cl)c(Cl)c4)o3)nc(-c3ccc(Oc4ccccc4)cc3)c21,-0.213,-3.1 (inactive),-0.0996 (inactive),0.936 (inactive),0.574 (inactive),1.95 (inactive),0.223 (inactive),-0.262 (inactive),-0.133,0.114,0.146 (inactive),0.548,-0.497,-1.74 (inactive),0.0415 (inactive),-0.0792 (inactive)
C=CCNC(=O)[C@H]1[C@@H]2C(=O)O[C@@H](c3ccccc3)[C@@H](c3ccccc3)N2[C@@H](c2ccc(OCCO)cc2)[C@]12C(=O)Nc1ccc(C#Cc3ccc(OC)cc3)cc12,-1.06,2.32 (inactive),-0.512 (inactive),-2.27 (inactive),2.18 (inactive),3.66 (inactive),-0.672 (inactive),-0.995 (inactive),-1.29,1.29,0.43 (inactive),0.773,-2.39,-0.279 (inactive),0.165 (inactive),0.202 (inactive)
NCCCCCCNC(=O)[C@@H]1C[C@@H]2C(=O)NCC(=O)N2[C@@H]1c1cccc(OCCO)c1,-0.903,-0.277 (inactive),0.717 (inactive),-0.775 (inactive),-0.0617 (inactive),-0.121 (inactive),0.295 (inactive),0.976 (inactive),0.438,-0.213,0.592 (inactive),0.354,0.418,-1.96 (inactive),0.13 (inactive),0.118 (inactive)
C=CC[C@]1(C(=O)NCC(O)CO)N=C(c2ccc(OCCCO)cc2)O[C@H]1c1ccccc1CN=[N+]=[N-] (stereo not given in full),-0.766,-0.432 (inactive),-1.51 (inactive),-0.0887 (inactive),1.27 (inactive),0.244 (inactive),-0.363 (inactive),0.196 (inactive),-0.566,-0.0136,0.513 (inactive),-0.201,-2.5,-3.62 (inactive),-0.116 (inactive),-0.482 (inactive)
COc1cccc(C)c1NC(=O)O[C@H]1[C@H](OC(=O)Nc2ccccc2)[C@@H](OC(=O)Nc2ccccc2)[C@@H](OC)O[C@@H]1CO,-2,0.748 (inactive),-3.79 (inactive),-0.0526 (inactive),1.28 (inactive),2.78 (inactive),0.655 (inactive),-0.667 (inactive),-2.85,0.06,1.3 (inactive),0.912,-2.57,-4.95 (inactive),-0.515 (inactive),-0.515 (inactive)
CN(C)CCCC[C@@H]1NC(=O)[C@H]2C[C@@H](C(=O)NCCCCCCNC(=O)CS)[C@@H](c3cccc(OCCO)c3)N2C1=O,-0.27,-0.587 (inactive),-0.956 (inactive),-0.237 (inactive),0.463 (inactive),-0.511 (inactive),0.329 (inactive),0.0044 (inactive),-0.713,-0.177,0.305 (inactive),0.603,0.162,-1.91 (inactive),0.542 (inactive),0.68 (inactive)
COC(=O)C(CC#Cc1ccc2c(c1)[C@]1(C(=O)N2)[C@H](c2ccccc2OCCO)N2[C@H](c3ccccc3)[C@H](c3ccccc3)OC(=O)[C@H]2[C@@H]1C(=O)N1CCN(c2ncccn2)CC1)C(=O)OC,-0.0452,2.09 (inactive),-0.935 (inactive),-16.6 (active),2.29 (inactive),3.65 (inactive),0.236 (inactive),-0.11 (inactive),-4.73,0.306,-0.0996 (inactive),0.539,-2.27,-1.41 (inactive),0.0162 (inactive),-0.581 (inactive)
O=C(CS)NCCCCCCNC(=O)[C@H]1C[C@H]2C(=O)NCC(=O)N2[C@H]1c1cccc(OCCO)c1,-0.39,-0.462 (inactive),-0.0674 (inactive),-0.59 (inactive),0.339 (inactive),0.0796 (inactive),0.469 (inactive),-0.814 (inactive),-0.348,0.0269,0.419 (inactive),0.702,-1.34,-2.25 (inactive),-0.321 (inactive),-0.529 (inactive)
C=CC[C@]12N=C(c3ccc(OCCCO)cc3)O[C@H]1c1ccccc1N(CCC)C2=O,-0.151,-1.91 (inactive),-1.14 (inactive),-0.536 (inactive),1.24 (inactive),0.208 (inactive),0.181 (inactive),-0.464 (inactive),-0.65,0.0655,-0.0641 (inactive),0.842,-2.33,-4.5 (inactive),-0.206 (inactive),-0.234 (inactive)
CN(C)CCCCCCNC(=O)[C@@H]1C[C@@H]2C(=O)N[C@@H](CCCC[N+](C)(C)C)C(=O)N2[C@@H]1c1cccc(OCCO)c1,0.473,-0.834 (inactive),0.349 (inactive),-2.9 (inactive),0.0472 (inactive),-1.75 (inactive),1.03 (inactive),1.62 (inactive),-0.0472,0.141,0.877 (inactive),-0.0938,-0.143,-1.8 (inactive),0.559 (inactive),0.952 (inactive)
C=C(C(=O)CC[C@@H](OC(=O)c1ccccc1-c1ccccc1C(=O)O)c1ccc(CO)o1)C(C)C,-0.31,-0.317 (inactive),0.114 (inactive),-2.18 (inactive),1.63 (inactive),0.0083 (inactive),0.159 (inactive),-0.171 (inactive),0.16,-0.282,0.525 (inactive),0.434,1.88,-5.42 (inactive),0.762 (inactive),0.478 (inactive)
C=CCNC(=O)[C@@H]1[C@H]2C(=O)O[C@H](c3ccccc3)[C@H](c3ccccc3)N2[C@H](c2ccc(O)cc2)[C@@]12C(=O)N(C(=O)OCCOC)c1ccc(C#CCC(C(=O)OC)C(=O)OC)cc12,0.475,-0.17 (inactive),0.716 (inactive),-2.5 (inactive),0.089 (inactive),1.88 (inactive),1.09 (inactive),0.666 (inactive),-1.73,0.0859,0.891 (inactive),0.756,-1.7,-1.28 (inactive),-0.0611 (inactive),-0.187 (inactive)
COC(=O)[C@@]1(Cc2ccc(F)cc2)[C@H]2c3cc(C(=O)N4CCCC4)n(CCc4c[nH]c5cc(F)ccc45)c3C[C@H]2CN1C(=O)c1ccccc1,0.182,1.7 (inactive),-0.0568 (inactive),-0.362 (inactive),-0.815 (inactive),0.335 (inactive),-0.426 (inactive),-0.55 (inactive),-0.162,0.0535,0.0421 (inactive),0.684,-1.4,-2.5 (inactive),-0.332 (inactive),-0.589 (inactive)
[N-]=[N+]=NCc1ccccc1[C@H]1OC(c2ccc(OCCCO)cc2)=N[C@@]1(Cc1ccccc1N=[N+]=[N-])C(=O)O,0.539,-4.15 (inactive),0.119 (inactive),-0.862 (inactive),0.535 (inactive),-0.123 (inactive),-0.539 (inactive),-0.779 (inactive),-0.0412,0.166,0.107 (inactive),0.76,0.58,-4.41 (inactive),-0.0666 (inactive),0.194 (inactive)
C=CCNC(=O)[C@H]1[C@@H]2C(=O)O[C@@H](c3ccccc3)[C@@H](c3ccccc3)N2[C@@H](c2ccc(O)cc2)[C@]12C(=O)Nc1ccc(C#CCC(C(=O)OC)C(=O)OC)cc12,-0.111,0.24 (inactive),0.0789 (inactive),-7.4 (inactive),0.293 (inactive),0.249 (inactive),-0.254 (inactive),-0.0535 (inactive),-3.01,0.256,0.835 (inactive),0.764,-0.214,-2.88 (inactive),0.0976 (inactive),0.543 (inactive)
C[C@]1(C(=O)NCC(F)(F)F)c2ccccc2C(=O)N(Cc2cc(C(F)(F)F)cc(C(F)(F)F)c2)[C@H]1c1ccc(CO)cc1,0.373,-0.234 (inactive),1.2 (inactive),-0.954 (inactive),0.5 (inactive),0.507 (inactive),0.712 (inactive),0.827 (inactive),1.13,-0.0099,0.0939 (inactive),0.21,0.528,-3.48 (inactive),-0.496 (inactive),-0.308 (inactive)
